The record followed here is PubChem BioAssay AID1508600 (Functional Genomics Laboratory (NCATS/FGL), 2020).

In all, about 53,000 sequences went through this assay and about 3,700 (7%) were called active.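 Rule for the calls: active = gene knockdowns whose robust z-score for IL-1 alpha signal is at least 2 or at most -2, so actives lie on both sides; inactive = the rest.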 Only a selection was taken, and actives are over-represented in it overall.

The nature of this assay: Components of the Cytosolic LPS Sensing Pathway: Gene Identification via Genome-wide siRNA Screen.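 Note: robust z of the log signal after scaling to non-targeting control siRNA wells of the plate.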 As to conditions: RAW264.7 macrophages, IL-1a HTRF, actives lie on both sides, screened at 100 nM (by protocol), cells primed 5 h with Pam3CSK4 first. Put shortly: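 Mouse macrophage line RAW264.7 is transfected with siRNA (100 nM final), grown 48h, primed with TLR ligand Pam3CSK4 5 h and given intracellular LipidA 24 h. IL-1a in supernatant is read by HTRF and viability by luminescence.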
In the case of GCAUUGGCAGACCCGAGUUTT against Pir, the z-score was 0.238 (inactive).

Consider CCUCAGGAUACAGACCCACTT against Frg2f1, for which the z-score is -0.35 (inactive).

Turning to GAUAUAAAGCCUUCAACACTT against Olfr912, the z-score is -1.48 (inactive).

Consider GGCUCUGGCUAAGUACUUGTT against Cenpb, for which the z-score is -0.943 (inactive).

Turning to GCUACAGUAGUAAGACUAATT against Usp53, the z-score was 2.67 (active).

For the sequence CGUUUUCAGAGAUGUGCGCTT against Cmtm5, the z-score is -1 (inactive).

For the sequence GCAAGUACGCUGCUCUGUCTT against Eif4b, the z-score was 0.397 (inactive).

With GCUGGAAUGCAAGGGCUUCTT against Gchfr, the z-score was 1.45 (inactive).

Turning to CCCACAUCAUUGAGAUUCUTT against Olfr1508, the z-score was -1.25 (inactive).

As to GCCACCCUUCUGGAGAUUCTT against Gm6787, the z-score is 1.49 (inactive).

Take GGCUCACUCAUUUGUCAGATT against Soat1: the z-score was 0.0924 (inactive).

In the case of GAAGAUUGGAUUUAAAGCCTT against Olfr667, the z-score was -0.891 (inactive).

GGCAGUAUCAAAGAAAUUGTT against Rps6ka3: the z-score is 3.43 (active).

In the case of GCCUACGUUACCUUGAUCCTT against Slc16a12, the z-score is 0.0774 (inactive).

In the case of GGCUCCAUAUGGAAUGCAGTT against Ets2, the z-score is 0.571 (inactive).

Turning to GCCCGCAUUCUUAUUCGAUTT against Tmem64, the z-score is -1.13 (inactive).

Turning to CCGAAGGAUUGAAGAGCCUTT against Trnt1, the z-score was 0.746 (inactive).

In the case of GGAGGUCCAUGUCCUGCUUTT against Mesp2, the z-score is 0.336 (inactive).

Consider GGUAUUUCAGAUAACCUGGTT against Bbs12, for which the z-score is 2.9 (active).

Take GGACAAAACGUGCAAUAUGTT against Pkdcc: the z-score is -0.188 (inactive).

GGGAAGAGUGGUGCAAUGATT against Olfr155: the z-score was 0.835 (inactive).

As to GGAAGGACAAUCAGUUCCUTT against Thsd7b, the z-score was 0.999 (inactive).

In the case of GGACGAAAAGAAGUGUUUCTT against Lamb2, the z-score is -0.103 (inactive).

For the sequence GCAGAAUUGAAGCUGGAAUTT against Stag1, the z-score is 2.49 (active).

Regarding GGCAAUAAUAAAUAGCACCTT against Homer1, the z-score was 0.8 (inactive).

Turning to GGCCGAUGCCAAAUUGGUATT against Olfm1, the z-score was 0.0323 (inactive).

With GGAAGUCCACAUUGCUGGUTT against Slc2a9, the z-score was 1.85 (inactive).

For the sequence CCGACUGCUCGUAAAUUCATT against Ndufa12, the z-score was 2.79 (active).

As to CCAUCAAUUGGAAAUCUUUTT against Tnn, the z-score was -1.01 (inactive).

As to GGAAAUAAACCACCUCUUCTT against Olfr437, the z-score was 2.36 (active).

GCAGGUGGUACGCAGACUATT against Ulk1: the z-score is -0.0204 (inactive).

With GCCACACAGUGUGAUCCAATT against Nrip2, the z-score is -1.33 (inactive).

In the case of GGAGGUCCAGGAUUUUAUATT against Styk1, the z-score was 1.12 (inactive).

With GGAACAGGCCGAGUUAGUATT against Olfr414, the z-score is 1.45 (inactive).

CGUGGUGCAGAAUUUUUAUTT against Cldn14: the z-score was 1.13 (inactive).

GGCUACUGGAGCAAGUUUATT against Apoc3: the z-score was 2.48 (active).

Consider GCUUAGCUGUUAUGUUUUUTT against Atp6ap1, for which the z-score was 1.81 (inactive).

For GGGUUUCUUCCCUGAGCUATT against Nxf7, the z-score is -1.97 (inactive).

Turning to GGAGCUGAAUGUCUGUAGCTT against Mzt2, the z-score was -1.31 (inactive).

In the case of GCACACAUCAAGAAACUUGTT against Mxi1, the z-score is 0.963 (inactive).

CCAUUGGAUCCAUUCCUAUTT against Plcd3: the z-score was -0.984 (inactive).

On to GGCUAGCUACACAGUCUCATT against Plscr2, for which the z-score was 0.376 (inactive).

In the case of GCAUAACCAAGUGUGAUGCTT against Actrt2, the z-score was -0.439 (inactive).

GCACGUUCAGUGCACACCUTT against Nubp1: the z-score was 2.59 (active).

CGUCACUGAUGUGGCUUUUTT against Plpp6: the z-score was 0.755 (inactive).

As to GGGCAUUGAAGCAAAUAUATT against Tmprss15, the z-score was 0.323 (inactive).

As to CCGUUAAGUAGCUGGAAGATT against Ubl4b, the z-score was 0.488 (inactive).

Take GGACCUCCUCCCAAAGAUATT against Snrpb: the z-score was -2.83 (active).

On to CGUGUGCAAAGAAGCUAAATT against Mdm2, for which the z-score is 1 (inactive).

Take CCUACUUUGGACUCUUUCATT against Tnfsf12: the z-score is -2.25 (active).

Turning to GCAACUAUCCACUCUCUGCTT against Emg1, the z-score was 0.977 (inactive).

For GGUGUGUGGUUUUUAAUAATT against Abhd3, the z-score is -0.692 (inactive).

For the sequence GGAGACUCCUAAGAAGCAGTT against Cc2d1a, the z-score is 0.445 (inactive).

As to GGUCAAUGUGAUUGAGGAUTT against Acap1, the z-score is 0.869 (inactive).

In the case of GGGACAAGUUGGAUUCUUGTT against Polr1e, the z-score is -0.96 (inactive).

Turning to GGUGGAGAUUGUUUGUAAATT against Lratd1, the z-score is 1.56 (inactive).

Regarding GGUGCUGCUAUUCCUGCACTT against Gpam, the z-score is -2.03 (active).

GGCUGUGAGAACGAUGCAATT against Fam151a: the z-score was -1.08 (inactive).

Turning to GGCGAACAGAGAGAGUUAGTT against 4921524J17Rik, the z-score is 0.677 (inactive).

With GCAGAUCAUUCCCGUGUUGTT against P2ry14, the z-score is 0.565 (inactive).

In the case of GCAUGUUACUAGGAUAACUTT against Mup20, the z-score is 2.27 (active).

As for GGUAUGAUGGGAAAUUUUUTT against Tmod2, the z-score is 1.07 (inactive).

As for GGCAAAACAAAGAAUGAAATT against Prss40, the z-score was -0.38 (inactive).

GGAGAAGCAAACUGCACCUTT against Cacng6: the z-score was 1.08 (inactive).

Regarding GGCAAUGUCUUUAAAAUACTT against Txndc8, the z-score is -0.724 (inactive).

As for GCCUUAUCCAUAUCGACUATT against Arrdc1, the z-score was 0.831 (inactive).

Turning to GGGACUGUACCCAGUUUAATT against Ccl27a, the z-score is 1.62 (inactive).

On to GCCGAUGACACUAUCUACCTT against Cryz, for which the z-score was 0.465 (inactive).

On to GCCCAACCUGUCCAUACUUTT against Guca2b, for which the z-score was -0.193 (inactive).
